Among the data in PubChem BioAssay (NCI) are growth inhibition values, retold here.

A short description of assay [1]: NCI Yeast Anticancer Drug Screen. Data for the rad50 strain (AID 155).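 Note: 0% = growth of vehicle-only cultures of the same strain.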 To be noted: S. cerevisiae rad50 strain growth inhibition, active compounds read high. The method in brief: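 Readout: growth inhibition relative to vehicle-treated cultures. Compound exposure was carried out in a genetically defined yeast strain deficient in DNA damage repair.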
Assay [2] can be described thus: NCI Yeast Anticancer Drug Screen. Data for the mec2-1 strain (AID 157). Particulars: S. cerevisiae mec2-1 strain, active compounds read high. A digest of the protocol: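 Vehicle-treated cultures served as reference for growth inhibition of compound-exposed mec2-1 yeast.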
Assay [3] can be described thus: NCI Yeast Anticancer Drug Screen. Data for the sgs1 mgt1 strain (AID 161).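 Note: 0% = growth of cultures given vehicle only.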 To be noted: S. cerevisiae sgs1 mgt1 strain, active compounds read high. The method in brief: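 Test agents were incubated with a DNA-repair-mutant yeast strain. Growth was then read and compared against vehicle-treated controls.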
Assay [4] in a line: NCI Yeast Anticancer Drug Screen. Data for the cln2 rad14 strain (AID 165).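 Note: 0% = growth equal to vehicle treated cultures.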 To be noted: S. cerevisiae cln2 rad14 strain, active compounds read high. The method in brief:
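Each compound was tested on cln2 rad14 yeast. Inhibition of growth was calculated against vehicle-exposed controls.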

Assay [5] is described as follows: NCI Yeast Anticancer Drug Screen. Data for the bub3 strain (AID 167). To be noted: S. cerevisiae bub3 mutant strain, active compounds read high. The method in brief: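 Readout: yeast growth inhibition, expressed relative to vehicle-only wells. The test organism is a mutant strain from a panel with lesions in DNA repair or checkpoint genes.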
Assay [6] in a line: NCI Yeast Anticancer Drug Screen. Data for the mlh1 rad18 strain (AID 175). To be noted: S. cerevisiae mlh1 rad18 strain growth inhibition, active compounds read high. A digest of the protocol: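 Vehicle-treated cultures served as the reference for growth inhibition in a yeast strain carrying DNA damage repair alterations exposed to each compound.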
[7] abbreviates: at 5.0 µM (retest, dose inferred, filed as 0.5).
[8] abbreviates: at 50.0 µM (retest, dose inferred, filed as 5.0).

This is part of a sample that, as a whole, favours compounds with a hit. Of some 79,000 tested, about 15% had one in any assay. A number with no mark means an inactive call. Active and inactive are the calls of the source. Cut-off read from the data, not from the text of the source: active = growth inhibition above about 70%; inactive = the rest.

In the case of `CC(C)OC(=O)c1ccc(NC(=O)CCl)cc1`, the growth inhibition in assay [1] (setting [7]) was 0%; in assay [1] (setting [8]), -1%; in assay [1] (at 50.0 µM) it was 66.7%; in assay [2] (setting [7]), -1%; in assay [2] (setting [8]), 5%; in assay [2] (at 50.0 µM) it was 59.8%. Further, the growth inhibition in assay [3] (setting [7]) is 3%; in assay [3] (setting [8]), -8%; in assay [3] (at 50.0 µM) it was 79.1% (active); in assay [4] (setting [7]), -1%; in assay [4] (setting [8]) it was 5%; in assay [4] (at 50.0 µM), 31.9%. The growth inhibition is -4% in assay [5] (setting [7]); -2% in assay [5] (setting [8]); 61% in assay [5] (at 50.0 µM); -5% in assay [6] (setting [7]); 6% in assay [6] (setting [8]); 76.2% (active) in assay [6] (at 50.0 µM).
Regarding `CCCCCCCCCCCCCCCCCC[n+]1cccc(C(=O)c2ccccc2)c1`, the growth inhibition was 58% in assay [1] (setting [7]); 99% (active) in assay [1] (setting [8]); 99.3% (active) in assay [1] (at 50.0 µM); 92% (active) in assay [2] (setting [7]); 100% (active) in assay [2] (setting [8]); 99.5% (active) in assay [2] (at 50.0 µM). The growth inhibition is 97% (active) in assay [3] (setting [7]); 99% (active) in assay [3] (setting [8]); 99.5% (active) in assay [3] (at 50.0 µM); 56% in assay [4] (setting [7]); 98% (active) in assay [4] (setting [8]); 97.3% (active) in assay [4] (at 50.0 µM). Also, the growth inhibition in assay [5] (setting [7]) was 68%; in assay [5] (setting [8]), 99% (active); in assay [5] (at 50.0 µM), 98.7% (active); in assay [6] (setting [7]), 98% (active); in assay [6] (setting [8]), 99% (active); in assay [6] (at 50.0 µM), 99.5% (active).
Consider `Cc1nn(C(=O)c2ccccc2O)c2c1C(c1ccco1)SC(N)=N2` (configuration not stated), for which the growth inhibition in assay [1] (setting [7]) is -6%; in assay [1] (setting [8]), 65%; in assay [1] (at 50.0 µM) it was 67.5%; in assay [2] (setting [7]), 11%; in assay [2] (setting [8]), 59%; in assay [2] (at 50.0 µM), 38.8%. In addition, the growth inhibition in assay [3] (setting [7]) is 8%; in assay [3] (setting [8]) it was 64%; in assay [3] (at 50.0 µM), 57%; in assay [4] (setting [7]), 10%; in assay [4] (setting [8]) it was 52%; in assay [4] (at 50.0 µM), 43.6%. In addition, the growth inhibition was 7% in assay [5] (setting [7]); 86% (active) in assay [5] (setting [8]); 69% in assay [5] (at 50.0 µM); 11% in assay [6] (setting [7]); 86% (active) in assay [6] (setting [8]); 59.3% in assay [6] (at 50.0 µM).
Take `COc1ccc(CCN2CC(=O)N3CSCC3C2=O)cc1OC` (configuration not stated): the growth inhibition in assay [1] (setting [7]) was 6%; in assay [1] (setting [8]), 24%; in assay [1] (at 50.0 µM), 66.7%; in assay [2] (setting [7]) it was 5%; in assay [2] (setting [8]), 16%; in assay [2] (at 50.0 µM), 7.05%. Besides, the growth inhibition in assay [3] (setting [7]) is 9%; in assay [3] (setting [8]), 27%; in assay [3] (at 50.0 µM) it was 34.8%; in assay [4] (setting [7]) it was 4%; in assay [4] (setting [8]) it was 27%; in assay [4] (at 50.0 µM), 25.4%. The growth inhibition in assay [5] (setting [7]) is 3%; in assay [5] (setting [8]), 28%; in assay [5] (at 50.0 µM), 21.8%; in assay [6] (setting [7]) it was -1%; in assay [6] (setting [8]), 14%; in assay [6] (at 50.0 µM) it was 37.2%.
In the case of `N#Cc1ccc(OC(=O)Nc2c(Cl)cccc2Cl)cc1`, the growth inhibition was 46% in assay [1] (setting [7]); 41% in assay [1] (setting [8]); 80.4% (active) in assay [1] (at 50.0 µM); 36% in assay [2] (setting [7]); 42% in assay [2] (setting [8]); 82.2% (active) in assay [2] (at 50.0 µM). The growth inhibition in assay [3] (setting [7]) is 44%; in assay [3] (setting [8]), 53%; in assay [3] (at 50.0 µM), 86.2% (active); in assay [4] (setting [7]), 34%; in assay [4] (setting [8]), 45%; in assay [4] (at 50.0 µM), 83.9% (active). Also, the growth inhibition was 31% in assay [5] (setting [7]); 70% (active) in assay [5] (setting [8]); 84.3% (active) in assay [5] (at 50.0 µM); 47% in assay [6] (setting [7]); 50% in assay [6] (setting [8]); 83.5% (active) in assay [6] (at 50.0 µM).
Turning to `CCCCC#CC(=O)OCCCCC`, the growth inhibition in assay [1] (setting [7]) was -2%; in assay [1] (setting [8]), 0%; in assay [1] (at 50.0 µM) it was -18.9%; in assay [2] (setting [7]), 4%; in assay [2] (setting [8]), 1%; in assay [2] (at 50.0 µM) it was -3.1%. For the same molecule, the growth inhibition is 1% in assay [3] (setting [7]); 3% in assay [3] (setting [8]); -13.4% in assay [3] (at 50.0 µM); -5% in assay [4] (setting [7]); -2% in assay [4] (setting [8]); 25.1% in assay [4] (at 50.0 µM). Further, the growth inhibition in assay [5] (setting [7]) is 1%; in assay [5] (setting [8]), 3%; in assay [5] (at 50.0 µM), -14.6%; in assay [6] (setting [7]), -2%; in assay [6] (setting [8]), -4%; in assay [6] (at 50.0 µM), -16.4%.
With `COC(=O)/C=N/O`, the growth inhibition in assay [1] (setting [7]) is -17%; in assay [1] (setting [8]), 7%; in assay [1] (at 50.0 µM), -19.4%; in assay [2] (setting [7]) it was -9%; in assay [2] (setting [8]) it was -6%; in assay [2] (at 50.0 µM) it was -6.9%. Moreover, the growth inhibition is -5% in assay [3] (setting [7]); -4% in assay [3] (setting [8]); 8.85% in assay [3] (at 50.0 µM); 7% in assay [4] (setting [7]); -1% in assay [4] (setting [8]); 0.85% in assay [4] (at 50.0 µM). Further, the growth inhibition in assay [5] (setting [7]) was -19%; in assay [5] (setting [8]), -1%; in assay [5] (at 50.0 µM), -14.9%; in assay [6] (setting [7]), -2%; in assay [6] (setting [8]) it was -6%; in assay [6] (at 50.0 µM) it was 36.3%.
As for `O=c1[nH]c(CN2CCCCC2)nn1-c1ccccc1`, the growth inhibition was -1% in assay [1] (setting [7]); 3% in assay [1] (setting [8]); 8.25% in assay [1] (at 50.0 µM); 0% in assay [2] (setting [7]); 3% in assay [2] (setting [8]); 10.1% in assay [2] (at 50.0 µM). Besides, the growth inhibition was -1% in assay [3] (setting [7]); 1% in assay [3] (setting [8]); 9.75% in assay [3] (at 50.0 µM); 4% in assay [4] (setting [7]); -1% in assay [4] (setting [8]); 69.4% in assay [4] (at 50.0 µM). The growth inhibition in assay [5] (setting [7]) is 0%; in assay [5] (setting [8]), -4%; in assay [5] (at 50.0 µM), 14.6%; in assay [6] (setting [7]) it was -2%; in assay [6] (setting [8]), 1%; in assay [6] (at 50.0 µM), 2.45%.
Consider `CCCCOc1ccc(CN2CCOC2=O)cc1`, for which the growth inhibition in assay [1] (setting [7]) was 3%; in assay [1] (setting [8]) it was 8%; in assay [1] (at 50.0 µM), 38.6%; in assay [2] (setting [7]), 7%; in assay [2] (setting [8]) it was 12%; in assay [2] (at 50.0 µM) it was 17.8%. The growth inhibition is 4% in assay [3] (setting [7]); 4% in assay [3] (setting [8]); 10.6% in assay [3] (at 50.0 µM); 5% in assay [4] (setting [7]); 9% in assay [4] (setting [8]); 28.3% in assay [4] (at 50.0 µM). For the same molecule, the growth inhibition in assay [5] (setting [7]) is 7%; in assay [5] (setting [8]) it was 7%; in assay [5] (at 50.0 µM), 6.3%; in assay [6] (setting [7]) it was 0%; in assay [6] (setting [8]), 3%; in assay [6] (at 50.0 µM) it was 55.4%.
